Shown are actives, neighbours in structure and some others; about 2.3% of the full set was active somewhere.
USP1 inh: USP1/UAF1 (human) deubiquitinase inhibition. O94782. recombinant USP1/UAF1, Ub-Rhodamine cleavage fluorescence. Potency, µM (highest dose often 57.1 µM), usual class: inhibitors. actives 0.23% (n = 390,000); also: nearly all actives have a fitted effect of over 60% in size
Target sequence (O94782 whole entry, looked up): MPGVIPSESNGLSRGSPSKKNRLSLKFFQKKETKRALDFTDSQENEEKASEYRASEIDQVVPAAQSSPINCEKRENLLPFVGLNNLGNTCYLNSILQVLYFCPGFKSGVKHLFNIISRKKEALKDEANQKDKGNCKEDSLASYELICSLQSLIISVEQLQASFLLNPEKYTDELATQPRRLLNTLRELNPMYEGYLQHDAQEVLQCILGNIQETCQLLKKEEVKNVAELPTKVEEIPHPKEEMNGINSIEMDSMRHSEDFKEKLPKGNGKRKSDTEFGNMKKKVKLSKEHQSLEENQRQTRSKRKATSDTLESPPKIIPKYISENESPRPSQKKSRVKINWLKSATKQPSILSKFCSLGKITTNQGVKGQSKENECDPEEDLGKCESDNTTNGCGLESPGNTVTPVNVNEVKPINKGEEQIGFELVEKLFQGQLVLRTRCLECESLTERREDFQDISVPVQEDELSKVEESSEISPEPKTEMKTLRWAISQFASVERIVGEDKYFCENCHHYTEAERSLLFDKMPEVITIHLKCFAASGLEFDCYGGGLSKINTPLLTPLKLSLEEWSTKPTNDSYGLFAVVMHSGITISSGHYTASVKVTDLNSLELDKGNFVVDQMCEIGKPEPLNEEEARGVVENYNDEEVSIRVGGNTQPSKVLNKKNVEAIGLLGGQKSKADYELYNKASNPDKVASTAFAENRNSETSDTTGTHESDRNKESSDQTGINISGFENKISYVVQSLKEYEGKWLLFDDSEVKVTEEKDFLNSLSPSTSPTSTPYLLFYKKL
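USP1/UAF1 complex at 1 nM was preincubated with compound for 15 min at room temperature, then Ub-Rho substrate (150nM final) was added. Fluorescence (480/540 nm) was read kinetically, 6 reads every 60 seconds.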
Tau FP inhib: blocks human tau fibril formation measured by polarization; P10636; K18 P301L tau heparin fibrillization, Alexa594 FP, 6 h; Potency, µM (doses to about 57.7 µM), actives largely listed as inhibitors; actives 0.39% (n = 280,000); AID 1468; also: nearly all actives have a fitted effect of over 55% in size
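Steps: dispense K18 P301L tau (15 uM plus 0.24 uM Alexa 594 tracer, final) in pH 7 sodium acetate; add compound; add heparin (20 uM final); incubate 6 hr, 37 C; add ThT (30 uM final); after 1 hr ambient, read FP.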
Tau fluor counter: counter-screen for tau fibril formation inhibitors | AID 1463 | Potency, µM (series often up to 57.7 µM) | tau K18 P301L Alexa594 fluorescence, heparin fibrillization | actives 0.93% (n = 280,000); also: nearly all actives have a fitted effect of over 55% in size
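Human tau K18 P301L (15 uM unlabeled, 0.24 uM Alexa 594-labeled) in 100 mM sodium acetate pH 7 with 20 uM heparin, 6 hr at 37 C. ThT 30 uM added, 1 hr ambient; Alexa 594 FP and total fluorescence read at 555/632 nm.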
Coupling enz: inhibits coupling enzyme system, counter-screen for aldolase hits; AID 2472; activity change, negative = inhibition, % at 58.2 µM, hits read low; coupling enzyme system counterscreen, AmpLite Red fluorescence; actives 0.67% (n = 290,000); in the data active = activity change below about -30%
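Final compound at 57.5 uM, incubated 10 min at RT with coupling enzyme reagent (glyceraldehyde-3-phosphate), then 20 min with substrate and AmpLite Red detection. Fluorescence read at 525/598 nm; tests interference with the coupling assay, not aldolase inhibition.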
Tau ThT inhib: tau fibrillization inhibition (ThT binding); P10636; actives 2.1% (n = 270,000); recombinant tau K18 P301L (four-repeat tau fragment), heparin-induced fibrillization, ThT fluorescence; Potency, µM (titrated, usually from 57.4 µM), actives largely listed as inhibitors; AID 1460; also: nearly all actives have a fitted effect of over 55% in size
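K18 P301L tau (15 uM + 0.24 uM Alexa 594-tagged), heparin 20 uM, NaOAc pH 7, 6 h 37 C; ThT 30 uM, 1 h RT, ex 450/em 510 nm.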
Of the large screens only hits and unclear results are named; the others gave an inactive call; [ ] = remark or other dose. Unless noted, calls follow the shape of the dose curve; as a rule, active = well fitted curve in the direction sought with a large enough effect; inconclusive = small, poorly fitted or top-dose-only effect, or another doubt; inactive = no such curve, though single readings can be large; an effect the other way counts as inactive or inconclusive.

CC(=O)c1cc(O)c2ccccc2c1O	USP1 inh inconclusive, Tau FP inhib inconclusive, Tau fluor counter inconclusive, Coupling enz -33, Tau ThT inhib 28µM
CN=C1C([N+](=O)[O-])=CC=C2C1=NC1(CCCCC1)N2O	Coupling enz -45.5
Cc1ccccc1C(=O)N/N=C/c1ccc([N+](=O)[O-])s1	Tau ThT inhib inconclusive
CN1/C(=C/C(=O)c2nc(S(C)(=O)=O)ncc2Cl)C(C)(C)c2ccccc21	Tau ThT inhib 5.01µM
Cc1ccc(NC(=O)/C(C#N)=C/c2ccc(-c3ccc(Cl)c(C(=O)O)c3)o2)cc1C	Tau ThT inhib 4.5µM (no result: Coupling enz)
COc1ccc(Nc2ncc(C(=O)N3CCN(c4ccc(F)cc4)CC3)c3ccccc23)cc1	Tau FP inhib inconclusive, Tau fluor counter 13µM[quencher], Tau ThT inhib inconclusive
Cc1c(/C=N/Nc2nc3ccccc3[nH]2)c2ccccc2n1C	Tau fluor counter 14µM[quencher] (no result: Tau ThT inhib)
S=C(c1ccc(-c2cccc(Cl)c2)o1)N1CCOCC1	Tau fluor counter inconclusive, Tau ThT inhib 16µM
CC1=NN(c2nc(-c3ccc(C)cc3)cs2)C(=O)C1N=Nc1cccc(O)c1 (configuration not stated)	Tau fluor counter inconclusive, Tau ThT inhib 1.8µM
Fc1ccc2nc(Nc3nc4cc5c(cc4s3)OCCO5)sc2c1	Tau fluor counter 14.1µM[quencher], Tau ThT inhib 10µM
Cc1cc(=O)cc(C)n1-c1ccccc1N	none (no result: Tau FP inhib, Tau fluor counter, Tau ThT inhib)
CCCCCCc1cc2cc(-c3cn4c(n3)sc3cc(OC)ccc34)c(=O)oc2cc1O	Tau FP inhib inconclusive, Tau fluor counter inconclusive, Tau ThT inhib inconclusive (no result: Coupling enz)
Cn1c(=O)c(=O)n(C)c2cc(S(=O)(=O)Nc3ccc(Cl)c(C(F)(F)F)c3)ccc21	Tau FP inhib inconclusive (no result: Coupling enz)
O=C(O)c1cc(-c2ccc(/C=N/Nc3ccc(Cl)cc3)o2)ccc1Cl	Tau fluor counter 11µM[quencher], Tau ThT inhib 8.9µM
CCOc1ccc(S(=O)(=O)c2cn(Cc3ccccc3C)c3ccc(OC)cc3c2=O)cc1	none (no result: Coupling enz)
COc1ccc(OCC(=O)OCc2cc(=O)n3nc(C4CCCCC4)sc3n2)cc1	none (no result: Coupling enz)
CCOC(=O)CNC(=O)O[C@@H]1C(=O)c2cc(OC)ccc2O[C@H]1c1ccc(OC)c(Br)c1	Tau fluor counter inconclusive (no result: USP1 inh)
CC(/C=C1\SC(=S)N(NC(=O)c2ccncc2)C1=O)=C\c1ccccc1	Tau fluor counter inconclusive, Tau ThT inhib 10µM
Oc1ccc(-c2nc(-c3ccc(O)c(O)c3)cs2)cc1	Tau fluor counter 12.6µM[quencher], Tau ThT inhib 3.16µM
O=C(Nc1ccc2c(c1)N(C1CCCC1)C(=O)c1ccccc1S2)c1ccccc1	Tau FP inhib inconclusive (no result: Coupling enz)
CCOC(=O)c1cccc(NC(=O)CCS(=O)(=O)c2ccc3c(c2)CC(=O)N3C)c1	none (no result: Coupling enz)
O=C(/C=C/c1ccc(O)cc1)c1ccc(NC2=C(N3CCCCC3)C(=O)c3ccccc3C2=O)cc1	USP1 inh 16µM, Tau FP inhib inconclusive, Tau fluor counter 13µM[quencher], Coupling enz -46, Tau ThT inhib 7.9µM
CSc1ccccc1NC(=O)C(=O)c1c[nH]c2ccccc12	Tau FP inhib 10µM, Tau fluor counter inconclusive
O=C(Nc1cccc(Cl)c1)c1cc(N=Nc2ccc([N+](=O)[O-])cc2Cl)ccc1O	Tau FP inhib 8.91µM, Tau fluor counter 1.12µM[quencher], Tau ThT inhib 0.891µM
COc1cc(/C=N/Nc2nc3ccccc3[nH]2)ccc1O	Tau FP inhib inconclusive, Tau fluor counter inconclusive, Tau ThT inhib 5µM
CCC1CN2CCC1CC2[C@@H](NC(=S)Nc1cc(C(F)(F)F)cc(C(F)(F)F)c1)c1cccc2ccc(OC)cc12 (some centres not stated)	Tau FP inhib inconclusive (no result: USP1 inh)
O=C1C(NS(=O)(=O)c2ccc(Br)cc2)=C(N2CCCCC2)C(=O)c2ccccc21	USP1 inh inconclusive (no result: Tau FP inhib, Tau fluor counter, Tau ThT inhib)
Cn1c(-c2c(N)n(C3CCCC3)c3nc4ccccc4nc23)nc2ccccc21	Tau fluor counter inconclusive, Tau ThT inhib inconclusive
Cn1c(C(=O)NCCN2CCOCC2)cc2c(=O)n(C)c3ccccc3c21	none
